Laboratory results as given in PubChem BioAssay AID1159580 (chemical genetic matrix, 2015).
Hit rate of the full screen: of about 5,500 compounds, about 2,000 (36%) were called active. Roughly 18% stayed inconclusive and do not appear here. Rule as the data show it: active = normalized growth mostly below about 0.91 (no sharp cut-off); inconclusive = no clear call, values can overlap the other calls; inactive = mostly above about 0.92. The list shows a part of the results.

Assay: chemical genetic growth profiling, strain panel (AID 1159580);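 also: tested at 20 µM; growth read once vehicle control cultures reached saturation at 30 °C; 1 = growth at the plate median or of vehicle wells; lower values mean less growth of the strain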
Conditions: growth OD
[1] = S. cerevisiae deletion strains, locus YGR078C, strain PAC10, hits give low values
[2] = S. cerevisiae deletion strains, locus YGR229C, strain SMI1, hits give low values
[3] = S. cerevisiae deletion strains, locus YNL153C, strain GIM3, hits give low values
[4] = S. cerevisiae deletion strains, locus YNL322C, strain KRE1, hits give low values
[5] = S. cerevisiae deletion strains, locus YPL055C, strain LGE1, hits give low values
[6] = S. cerevisiae deletion strains, locus YPL241C, strain CIN2, hits give low values

Measured: normalized growth

COC(=O)c1c(Cl)c(Cl)c(C(=O)OC)c(Cl)c1Cl
inactive: S. cerevisiae deletion strains, locus YAL013W, strain DEP1, hits give low values 0.991 | S. cerevisiae deletion strains, locus YBR021W, strain FUR4, hits give low values 0.972 | S. cerevisiae deletion strains, locus YBR229C, strain ROT2, hits give low values 1 | S. cerevisiae deletion strains, locus YCL029C, strain bik1, hits give low values 1.01 | S. cerevisiae deletion strains, locus YDL035C, strain GPR1, hits give low values 1.01 | S. cerevisiae deletion strains, locus YDL074C, strain BRE1, hits give low values 0.927 | S. cerevisiae deletion strains, locus YDL101C, strain DUN1, hits give low values 0.978 | S. cerevisiae deletion strains, locus YDL134C, strain PPH21, hits give low values 0.998 | S. cerevisiae deletion strains, locus YDL185W, strain tfp1, hits give low values 1.01 | S. cerevisiae deletion strains, locus YDL192W, strain arf1, hits give low values 1 | S. cerevisiae deletion strains, locus YDR101C, strain arx1, hits give low values 0.995 | S. cerevisiae deletion strains, locus YDR150W, strain NUM1, hits give low values 1 | S. cerevisiae deletion strains, locus YDR162C, strain NBP2, hits give low values 0.997 | S. cerevisiae deletion strains, locus YDR318W, strain mcm21, hits give low values 1 | S. cerevisiae deletion strains, locus YDR388W, hits give low values 1 | S. cerevisiae deletion strains, locus YDR502C, strain sam2, hits give low values 0.999 | S. cerevisiae deletion strains, locus YEL061C, strain CIN8, hits give low values 0.999 | S. cerevisiae deletion strains, locus YER110C, hits give low values 1 | S. cerevisiae deletion strains, locus YER155C, strain BEM2, hits give low values 0.984 | S. cerevisiae deletion strains, locus YER167W, strain BCK2, hits give low values 0.998 | S. cerevisiae deletion strains, locus YGL078C, strain dbp3, hits give low values 1.01 | S. cerevisiae deletion strains, locus YGL086W, strain mad1, hits give low values 0.998 | S. cerevisiae deletion strains, locus YGL248W, strain PDE1, hits give low values 1.01 | [1] 0.987 | S. cerevisiae deletion strains, locus YGR135W, strain pre9, hits give low values 0.994 | [2] 0.988 | S. cerevisiae deletion strains, locus YGR252W, strain gcn5, hits give low values 0.944 | S. cerevisiae deletion strains, locus YHR030C, strain SLT2, hits give low values 0.971 | S. cerevisiae deletion strains, locus YHR079C, strain IRE1 (second series), hits give low values 1 | S. cerevisiae deletion strains, locus YHR094C, strain hxt1, hits give low values 1 | S. cerevisiae deletion strains, locus YHR129C, strain ARP1, hits give low values 0.996 | S. cerevisiae deletion strains, locus YHR200W, strain rpn10, hits give low values 1 | S. cerevisiae deletion strains, locus YIL066C, strain RNR3, hits give low values 0.984 | S. cerevisiae deletion strains, locus YIL073C, strain SPO22, hits give low values 1.03 | S. cerevisiae deletion strains, locus YIL125W, strain kgd1, hits give low values 0.994 | S. cerevisiae deletion strains, locus YIR030C, strain dcg1, hits give low values 1.01 | S. cerevisiae deletion strains, locus YJL095W, strain BCK1, hits give low values 0.962 | S. cerevisiae deletion strains, locus YJL134W, strain LCB3, hits give low values 1 | S. cerevisiae deletion strains, locus YJL168C, strain set2, hits give low values 1 | S. cerevisiae deletion strains, locus YJL187C, strain SWE1 (second series), hits give low values 1.01 | S. cerevisiae deletion strains, locus YJR043C, strain POL32, hits give low values 0.969 | S. cerevisiae deletion strains, locus YJR075W, strain HOC1, hits give low values 0.978 | S. cerevisiae deletion strains, locus YKL009W, strain mrt4, hits give low values 0.987 | S. cerevisiae deletion strains, locus YKL068W, hits give low values 0.996 | S. cerevisiae deletion strains, locus YKL085W, strain MDH1 (second series), hits give low values 0.995 | S. cerevisiae deletion strains, locus YKL085W, strain MDH1, hits give low values 0.995 | S. cerevisiae deletion strains, locus YKL190W, strain CNB1, hits give low values 0.998 | S. cerevisiae deletion strains, locus YKR001C, strain vps1, hits give low values 1.03 | S. cerevisiae deletion strains, locus YLR039C, strain RIC1, hits give low values 1.24 | S. cerevisiae deletion strains, locus YLR058C, strain SHM2, hits give low values 1 | S. cerevisiae deletion strains, locus YLR102C, strain apc9, hits give low values 1.01 | S. cerevisiae deletion strains, locus YLR262C, strain YPT6, hits give low values 1.18 | S. cerevisiae deletion strains, locus YLR268W, strain sec22, hits give low values 0.992 | S. cerevisiae deletion strains, locus YLR330W, strain CHS5, hits give low values 1 | S. cerevisiae deletion strains, locus YLR342W, strain FKS1 (second series), hits give low values 1.01 | S. cerevisiae deletion strains, locus YLR371W, strain rom2, hits give low values 1.01 | S. cerevisiae deletion strains, locus YLR418C, strain cdc73, hits give low values 0.929 | S. cerevisiae deletion strains, locus YML016C, strain PPZ1, hits give low values 0.993 | S. cerevisiae deletion strains, locus YML032C, strain rad52, hits give low values 1.01 | S. cerevisiae deletion strains, locus YML124C, strain tub3, hits give low values 1.01 | S. cerevisiae deletion strains, locus YMR078C, strain ctf18, hits give low values 1.01 | S. cerevisiae deletion strains, locus YMR223W, strain ubp8, hits give low values 1 | S. cerevisiae deletion strains, locus YMR263W, strain SAP30, hits give low values 0.987 | S. cerevisiae deletion strains, locus YMR307W, strain GAS1, hits give low values 0.972 | S. cerevisiae deletion strains, locus YNL067W, strain RPL9B, hits give low values 0.985 | S. cerevisiae deletion strains, locus YNL128W, strain TEP1, hits give low values 1 | [3] 1 | S. cerevisiae deletion strains, locus YNL233W, strain BNI4, hits give low values 1.01 | S. cerevisiae deletion strains, locus YNL250W, strain rad50, hits give low values 1.01 | S. cerevisiae deletion strains, locus YNL271C, strain bni1, hits give low values 1.01 | S. cerevisiae deletion strains, locus YNL298W, strain CLA4, hits give low values 0.997 | S. cerevisiae deletion strains, locus YNL307C, strain MCK1, hits give low values 0.998 | [4] 0.994 | S. cerevisiae deletion strains, locus YNR052C, strain pop2, hits give low values 1.02 | S. cerevisiae deletion strains, locus YOL006C, strain TOP1, hits give low values 0.914 | S. cerevisiae deletion strains, locus YOL012C, strain htz1 0.967 | S. cerevisiae deletion strains, locus YOL147C, strain pex11, hits give low values 1.01 | S. cerevisiae deletion strains, locus YOR061W, strain CKA2, hits give low values 0.999 | S. cerevisiae deletion strains, locus YOR069W, strain VPS5, hits give low values 1 | S. cerevisiae deletion strains, locus YOR136W, strain idh2, hits give low values 1 | S. cerevisiae deletion strains, locus YOR144C, strain elg1, hits give low values 1 | S. cerevisiae deletion strains, locus YOR184W, strain ser1, hits give low values 0.989 | S. cerevisiae deletion strains, locus YOR316C, strain cot1, hits give low values 1 | [5] 0.937 | [6] 0.99 | S. cerevisiae deletion strains, locus YPR119W, strain clb2, hits give low values 1 | S. cerevisiae deletion strains, locus YPR141C, strain kar3, hits give low values 1.01 | S. cerevisiae deletion strains, locus YPR163C, strain tif3, hits give low values 1 | S. cerevisiae deletion strains, locus YPR167C, strain met16, hits give low values 0.995 | S. cerevisiae deletion strains, strain wtn01, hits give low values 0.998 | S. cerevisiae strains, strain wild type, hits give low values 0.991

COC(=O)c1c(C)[nH]c(C)c1C(=O)c1ccccc1Cc1ccccc1
inactive: S. cerevisiae deletion strains, locus YAL040C, strain CLN3, hits give low values 0.995 | S. cerevisiae deletion strains, locus YCL061C, strain MRC1 (second series), hits give low values 1 | S. cerevisiae deletion strains, locus YDR363W, strain ESC2, hits give low values 1.02 | S. cerevisiae deletion strains, locus YER002W, strain NOP16, hits give low values 0.984 | [1] 0.989 | [2] 1.06 | [3] 0.987 | S. cerevisiae deletion strains, locus YNL175C, strain NOP13, hits give low values 0.986 | S. cerevisiae deletion strains, locus YNL197C, strain WHI3, hits give low values 0.983 | S. cerevisiae deletion strains, locus YNL224C, strain SQS1, hits give low values 0.983 | [4] 1.01 | S. cerevisiae deletion strains, locus YOR083W, strain WHI5 (second series), hits give low values 0.964 | [5] 1.01 | [6] 1
